Source: PubChem BioAssay (National Center for Advancing Translational Sciences (NCATS))
SMN2 splice up: increases expression of the SMN2 splice variant; HEK293 SMN2-luciferase splicing reporter, luminescence, 30-36 h; Potency, µM (highest dose often 46.1 µM), without a hit: at the highest dose activity change, positive = activation, hits mostly activators; actives 2.8% (n = 210,000); AID 1458; note: % of control where 0% means no effect; nearly all actives have a fitted effect of over 55% in size
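HEK293 cells carry an SMN2 minigene-luciferase reporter in which exon 7 inclusion puts luciferase in frame. Cells were seeded at 2000 cells/well, attached for 10-12 hours, then exposed to compounds for 30-36 hours at 37C before ONE-Glo luminescence.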
ELG1 genotoxic: genotoxicity induction in ELG1-luciferase HEK293T cells | HEK293T ELG1-luciferase reporter, luminescence, 16 h | Potency, µM (doses to about 46 µM), inactives show at the top dose activity change, positive = activation, usual class: activators | actives 1.3% (n = 330,000) | AID 504466; note: % of control where 0% means no effect; nearly all actives have a fitted effect of over 60% in size
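Genotoxicity was scored as increased ELG1-luciferase reporter signal, measured by ONE-Glo luminescence (30 min, room temperature). Compound or vehicle exposure of the HEK293T reporter cells lasted 16 hr at 37°C.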
KinaseGlo FLuc: blocks Kinase-Glo luciferase, a counter-screen artifact. Q27757. Kinase-Glo luciferase, ATP luminescence, 8 min. Potency, µM (series often up to 38.3 µM), without a hit: at the top dose activity change, negative = inhibition, actives largely listed as inhibitors. actives 0.28% (n = 200,000). AID 1379; note: % is set by controls: 0 for no effect and ±100 for the full control effect; nearly all actives have a fitted effect of over 60% in size
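Substrate mix (final 50 mM imidazole pH 7.2, 50 mM KCl, 7 mM MgCl2, 10 uM ATP, 0.01% Tween 20, 0.05% BSA) plus pin-tool compound, then Kinase-Glo detection mix; 8 min ambient, luminescence read.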
FLuc counter: inhibits or activates purified firefly luciferase, miR-21 counter-screen | AID 588342 | purified FLuc, Km substrates, luminescence inhibition | actives 6.9% (n = 360,000) | Potency, µM (top dose mostly 57.5 µM), inactives show at the highest dose activity change, negative = inhibition, usual class: inhibitors | P08659;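 note: plate controls were vehicle for no effect and reference inhibitor for full effect; nearly all actives have a fitted effect of over 55% in size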
Target sequence (P08659 whole entry, looked up): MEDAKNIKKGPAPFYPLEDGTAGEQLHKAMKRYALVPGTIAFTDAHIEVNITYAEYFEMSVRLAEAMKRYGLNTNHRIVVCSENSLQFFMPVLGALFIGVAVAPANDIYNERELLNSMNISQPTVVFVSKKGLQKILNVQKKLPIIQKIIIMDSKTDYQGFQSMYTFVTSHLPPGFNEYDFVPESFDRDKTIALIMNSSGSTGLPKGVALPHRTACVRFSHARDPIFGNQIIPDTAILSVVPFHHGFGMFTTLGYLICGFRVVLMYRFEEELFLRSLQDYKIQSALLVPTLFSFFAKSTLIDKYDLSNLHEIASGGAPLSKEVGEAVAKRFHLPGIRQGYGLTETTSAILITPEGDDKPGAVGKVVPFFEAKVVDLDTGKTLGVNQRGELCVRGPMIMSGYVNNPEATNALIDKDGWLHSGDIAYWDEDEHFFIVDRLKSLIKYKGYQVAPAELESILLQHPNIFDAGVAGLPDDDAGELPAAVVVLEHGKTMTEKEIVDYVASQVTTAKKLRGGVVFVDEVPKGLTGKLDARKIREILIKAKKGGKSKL
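Purified P. pyralis luciferase, 10 nM final, with Km-level 10 uM D-luciferin and 10 uM ATP in 50 mM Tris acetate pH 7.5, 10 mM Mg acetate, 0.01% Tween-20, 0.05% BSA; 6-point qHTS titration about 60 µM downward; luminescence read.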
Rab9 prom act: activators of Rab9 promoter; Potency, µM (titrated, usually from 9.22 µM), without a hit: at the top dose activation, negative = inhibition, hits mostly activators; actives 2.8% (n = 320,000); Huh7 Rab9 promoter-luciferase reporter, luminescence, 24 h; note: % of control where 0% means no effect; nearly all actives have a fitted effect of over 60% in size
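Using Huh7 cells stably transfected with Rab9 promoter–luciferase, compounds were incubated 24 h at 37 °C, 5% CO2; luciferase luminescence was read 10 min after reagent addition.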
NPC1 prom act: NPC1 promoter activation. Potency, µM (highest dose often 9.22 µM), for the others: at the top dose activation, most hits filed as activators. Huh7 NPC1 promoter luciferase reporter, 24 h. actives 2.4% (n = 320,000); note: % of control where 0% means no effect; nearly all actives have a fitted effect of over 60% in size
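NPC1 promoter–luciferase Huh7 cells; 24 h compound; luminescence.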
Active calls of the source: *; [ ] = remark or other dose. Most compounds without a hit are left out; they make up all but 7.4% or so of the library. Calls come from the whole dose curve; as a rule, active = well fitted curve in the direction sought with a large enough effect; inconclusive = small, poorly fitted or top-dose-only effect, or another doubt; inactive = no such curve, though single readings can be large; an effect the other way counts as inactive or inconclusive. Potency is the fitted concentration of half-maximal effect.

Results for COc1ccc(-c2cc(C(=O)OC3CCOC3=O)c3ccccc3n2)cc1OC (stereo not given) ?
SMN2 splice up: -4%; ELG1 genotoxic: 4%; KinaseGlo FLuc: 2%; FLuc counter: 13µM*; Rab9 prom act: -2%; NPC1 prom act: 9%

Results for CC(C)N1CCN(Cc2cn[nH]c2C2CCCCC2)CC1CCO (stereo not given) ?
ELG1 genotoxic: 1%; KinaseGlo FLuc: 4%; FLuc counter: 0%; Rab9 prom act: 11%; NPC1 prom act: -1%

What do the screens show for `Cc1ccc(C(=O)COC(=O)c2cc(=O)[nH]c3ccccc23)cc1C`?
SMN2 splice up: 21%; ELG1 genotoxic: 21µM*; KinaseGlo FLuc: 2%; FLuc counter: 1.1µM*; Rab9 prom act: inconclusive; NPC1 prom act: 2%

What do the screens show for `Fc1ccc(Oc2ncccn2)c(F)c1`?
SMN2 splice up: 15%; ELG1 genotoxic: -1%; KinaseGlo FLuc: 1%; FLuc counter: 5%; Rab9 prom act: -15%; NPC1 prom act: -1%

What do the screens show for `CC(=O)c1cccc(NC(=O)c2ccc3c(=O)n4c(nc3c2)CCCCC4)c1`?
SMN2 splice up: 14%; ELG1 genotoxic: -6%; KinaseGlo FLuc: -1%; FLuc counter: 15µM*; Rab9 prom act: 23%; NPC1 prom act: 14%

Results for O=C(c1cn(-c2ccccc2)nc1-c1cccs1)N1CCN(c2ccc(F)cc2)CC1 ?
ELG1 genotoxic: -8%; FLuc counter: 13µM*; Rab9 prom act: -3%; NPC1 prom act: 2%

How did CC(=O)c1ccc(S(=O)(=O)Nc2cccc(-c3cn4c(n3)SCC4)c2)cc1 do in these assays?
SMN2 splice up: -40%; ELG1 genotoxic: -6%; KinaseGlo FLuc: 1%; FLuc counter: -15%; Rab9 prom act: 5%; NPC1 prom act: 3%

What do the screens show for `O=C(c1cc2ccccc2oc1=O)N(Cc1ccccc1)C1CCS(=O)(=O)C1` (stereo not given)?
SMN2 splice up: -6%; ELG1 genotoxic: inconclusive; KinaseGlo FLuc: -4%; FLuc counter: 21µM*; Rab9 prom act: inconclusive; NPC1 prom act: inconclusive

How did COc1cc(NC(=O)c2cc([N+](=O)[O-])ccc2NC(=O)CN2CCN(c3ccccn3)CC2)cc(OC)c1 do in these assays?
ELG1 genotoxic: -2%; FLuc counter: 0%; Rab9 prom act: 2%; NPC1 prom act: 2%

Results for COc1ccc(C(=O)NC2CC(C)(C)Cc3occc32)cc1 (stereo not given) ?
SMN2 splice up: -26%; ELG1 genotoxic: 1%; KinaseGlo FLuc: -2%; FLuc counter: -5%; Rab9 prom act: 3%; NPC1 prom act: 2%

Results for Cc1cccc(/N=C/c2sc3ccccc3c2O)n1 ?
ELG1 genotoxic: 4.6µM*; FLuc counter: 0.48µM*; Rab9 prom act: inconclusive; NPC1 prom act: 21%

How did Cc1cccc(NC(=O)COc2ccc3oc4c(c3c2)CCCC4)n1 do in these assays?
SMN2 splice up: 3%; ELG1 genotoxic: 27%; KinaseGlo FLuc: -5%; FLuc counter: inconclusive; Rab9 prom act: -4%; NPC1 prom act: 16%

Results for Cc1cc(-c2ccccc2)nc(N(C)N)c1S(C)(=O)=O ?
SMN2 splice up: -9%; ELG1 genotoxic: 6%; KinaseGlo FLuc: -2%; FLuc counter: -3%; Rab9 prom act: -4%; NPC1 prom act: -4%

How did O=C(OCC(=O)N1CCC(Cc2ccccc2)CC1)c1ccccc1 do in these assays?
SMN2 splice up: -6%; ELG1 genotoxic: 6%; KinaseGlo FLuc: -5%; FLuc counter: 12µM*; Rab9 prom act: inconclusive; NPC1 prom act: -14%

What do the screens show for `CCOc1ccc(-n2nc3ccc(NC(=O)c4cccc(F)c4)cc3n2)cc1`?
SMN2 splice up: 4%; FLuc counter: 6%

What do the screens show for `CCOC(=O)c1cc2c(C)n(-c3ccc(OCC)cc3)c(C)c2ccc1=O`?
SMN2 splice up: -32%; ELG1 genotoxic: -9%; KinaseGlo FLuc: -1%; FLuc counter: 17µM*; Rab9 prom act: -4%; NPC1 prom act: 1%

What do the screens show for `O=C(Nc1ccccc1C(=O)O)c1ccc(Cl)c(S(=O)(=O)N2CCOCC2)c1`?
SMN2 splice up: -10%; ELG1 genotoxic: -7%; KinaseGlo FLuc: -4%; FLuc counter: 6.7µM*; Rab9 prom act: 26%; NPC1 prom act: 14%

Results for Cc1c(C(=O)NC2CCOC2)oc2c(F)cccc12 (stereo not given) ?
ELG1 genotoxic: 18%[9.26 µM]; FLuc counter: 11µM*; Rab9 prom act: 2.5µM*; NPC1 prom act: 2.2µM*

What do the screens show for `c1ccc(-c2nnc3ccc(N4CCCC4)nn23)cc1`?
SMN2 splice up: -2%; ELG1 genotoxic: -23%; KinaseGlo FLuc: 2%; FLuc counter: 1%; Rab9 prom act: -1%; NPC1 prom act: -2%

How did Cc1ccc(C(c2cc(Br)ccc2O)N2CCSCC2)cc1 (stereo not given) do in these assays?
ELG1 genotoxic: 0%; FLuc counter: 2%; Rab9 prom act: 0%; NPC1 prom act: -1%

What do the screens show for `COc1ccc(/C=C/C(=O)Nc2ccc(Cl)c(Cl)c2)cc1`?
SMN2 splice up: 6%; FLuc counter: 4.8µM*

Results for Cn1c(=O)c(=O)n(C)c2cc(S(=O)(=O)Nc3ccc(Cl)c(C(F)(F)F)c3)ccc21 ?
SMN2 splice up: -5%; FLuc counter: inconclusive

What do the screens show for `O=S(=O)(N/N=C\c1ccc2c(c1)OCO2)c1ccc(F)cc1`?
ELG1 genotoxic: -5%; FLuc counter: -11%; Rab9 prom act: 3%; NPC1 prom act: 0%

How did S=C(NCCN1CCOCC1)Nc1ccc(-c2nc3ccccc3[nH]2)cc1 do in these assays?
SMN2 splice up: 0%; ELG1 genotoxic: -4%; KinaseGlo FLuc: -1%; FLuc counter: inconclusive; Rab9 prom act: inconclusive; NPC1 prom act: 25%

How did CC(=O)Nc1ccccc1OCc1cc(=O)n2c(C)csc2n1 do in these assays?
SMN2 splice up: -10%; FLuc counter: -2%

Results for COC(=O)c1ccc(NC(=O)c2cc(-c3ccncc3)nc3ccccc23)cc1 ?
ELG1 genotoxic: -2%; FLuc counter: -6%; Rab9 prom act: -1%; NPC1 prom act: 0%

Results for NC(=O)C1CCN(C(=O)c2cc(-c3ccc(Cl)cc3)nc3ccccc23)CC1 ?
ELG1 genotoxic: -6%

What do the screens show for `CC1CCCCN1c1csc2ccc(F)cc2c1=O` (stereo not given)?
FLuc counter: 7.6µM*

Results for Cc1ccc(-c2ccc(/C=N\NC(=O)c3cc4c(ccc5ccccc54)o3)o2)cc1[N+](=O)[O-] ?
SMN2 splice up: -17%; ELG1 genotoxic: 7%; KinaseGlo FLuc: -5%; FLuc counter: -5%; Rab9 prom act: -1%; NPC1 prom act: 1%

How did CCOc1c2ccc(C(=O)NCCc3ccc(C)cc3)cc2nn1CC do in these assays?
SMN2 splice up: -29%; ELG1 genotoxic: 4%; KinaseGlo FLuc: -7%; FLuc counter: -2%; Rab9 prom act: -1%; NPC1 prom act: 1%
